Results taken from ChEMBL document CHEMBL1961873, “Compounds: GSK PKIS; Assays: Nanosyn kinase panel” (2012).

Experiments:
[1] = biological target: Tyrosine-protein kinase Fyn (Homo sapiens) (UniProt P06241); details: at 1 µM
[2] = biological target: Tyrosine-protein kinase HCK (Homo sapiens) (UniProt P08631); details: at 0.1 µM
[3] = biological target: Tyrosine-protein kinase HCK (Homo sapiens) (UniProt P08631); details: at 1 µM
[4] = biological target: Insulin-like growth factor 1 receptor (Homo sapiens) (UniProt P08069); details: at 0.1 µM
[5] = biological target: Insulin-like growth factor 1 receptor (Homo sapiens) (UniProt P08069); details: at 1 µM
[6] = biological target: Insulin receptor (Homo sapiens) (UniProt P06213); details: at 0.1 µM
[7] = biological target: Insulin receptor (Homo sapiens) (UniProt P06213); details: at 1 µM
[8] = biological target: Insulin receptor-related protein (Homo sapiens) (UniProt P14616); details: at 0.1 µM
[9] = biological target: Insulin receptor-related protein (Homo sapiens) (UniProt P14616); details: at 1 µM
[10] = biological target: T1, Tyrosine-protein kinase ITK/TSK (Homo sapiens) (UniProt Q08881); details: at 0.1 µM;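 also: mean percent inhibition of ITK from the GSK PKIS screen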
T1 sequence (whole entry): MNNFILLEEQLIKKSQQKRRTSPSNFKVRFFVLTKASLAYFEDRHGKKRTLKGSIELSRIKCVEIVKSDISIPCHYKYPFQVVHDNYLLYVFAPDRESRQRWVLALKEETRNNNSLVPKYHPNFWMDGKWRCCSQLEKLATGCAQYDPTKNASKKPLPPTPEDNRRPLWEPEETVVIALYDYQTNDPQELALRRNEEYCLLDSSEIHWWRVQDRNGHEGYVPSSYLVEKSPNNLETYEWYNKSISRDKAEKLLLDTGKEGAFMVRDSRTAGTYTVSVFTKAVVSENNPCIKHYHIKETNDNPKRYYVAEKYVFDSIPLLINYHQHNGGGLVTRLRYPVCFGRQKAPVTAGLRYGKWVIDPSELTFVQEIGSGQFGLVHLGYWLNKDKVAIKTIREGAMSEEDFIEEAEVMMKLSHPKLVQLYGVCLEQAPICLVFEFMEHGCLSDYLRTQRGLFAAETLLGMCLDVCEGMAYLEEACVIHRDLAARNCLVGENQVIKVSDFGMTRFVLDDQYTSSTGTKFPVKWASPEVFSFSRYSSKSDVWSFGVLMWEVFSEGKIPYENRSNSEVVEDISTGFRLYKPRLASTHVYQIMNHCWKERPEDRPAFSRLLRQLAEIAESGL

Chain of Tyrosine-protein kinase Fyn (Homo sapiens) (P06241 2-537 limits assumed): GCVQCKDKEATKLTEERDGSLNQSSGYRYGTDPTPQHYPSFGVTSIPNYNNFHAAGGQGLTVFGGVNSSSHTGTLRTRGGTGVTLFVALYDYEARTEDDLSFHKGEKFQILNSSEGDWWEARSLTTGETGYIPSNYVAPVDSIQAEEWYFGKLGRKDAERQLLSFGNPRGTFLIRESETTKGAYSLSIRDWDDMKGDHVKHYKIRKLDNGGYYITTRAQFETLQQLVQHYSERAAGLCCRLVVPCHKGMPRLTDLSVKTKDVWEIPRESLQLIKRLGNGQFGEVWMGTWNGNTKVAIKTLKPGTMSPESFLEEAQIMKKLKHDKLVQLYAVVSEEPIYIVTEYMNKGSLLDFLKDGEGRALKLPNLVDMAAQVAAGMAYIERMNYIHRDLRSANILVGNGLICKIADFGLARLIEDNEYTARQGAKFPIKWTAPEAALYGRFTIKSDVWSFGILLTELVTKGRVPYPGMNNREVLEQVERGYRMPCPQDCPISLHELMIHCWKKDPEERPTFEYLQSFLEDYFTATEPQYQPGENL
Chain of Tyrosine-protein kinase HCK (Homo sapiens) (P08631 2-526 limits assumed): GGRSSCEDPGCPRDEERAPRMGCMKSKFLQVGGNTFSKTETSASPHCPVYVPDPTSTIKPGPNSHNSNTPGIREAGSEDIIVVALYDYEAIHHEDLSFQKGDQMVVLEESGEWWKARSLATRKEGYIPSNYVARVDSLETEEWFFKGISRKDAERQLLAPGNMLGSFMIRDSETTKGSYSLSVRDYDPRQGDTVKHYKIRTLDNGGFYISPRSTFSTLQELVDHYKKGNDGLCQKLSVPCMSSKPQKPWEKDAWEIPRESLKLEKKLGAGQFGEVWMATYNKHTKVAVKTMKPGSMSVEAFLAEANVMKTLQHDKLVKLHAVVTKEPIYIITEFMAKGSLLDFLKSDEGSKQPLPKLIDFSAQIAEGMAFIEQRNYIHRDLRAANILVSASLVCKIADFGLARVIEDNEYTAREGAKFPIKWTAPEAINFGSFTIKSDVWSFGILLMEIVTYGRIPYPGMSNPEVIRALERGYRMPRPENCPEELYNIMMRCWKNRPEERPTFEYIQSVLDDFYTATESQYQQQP
Chain of Insulin receptor (Homo sapiens) (P06213 28-758 limits assumed): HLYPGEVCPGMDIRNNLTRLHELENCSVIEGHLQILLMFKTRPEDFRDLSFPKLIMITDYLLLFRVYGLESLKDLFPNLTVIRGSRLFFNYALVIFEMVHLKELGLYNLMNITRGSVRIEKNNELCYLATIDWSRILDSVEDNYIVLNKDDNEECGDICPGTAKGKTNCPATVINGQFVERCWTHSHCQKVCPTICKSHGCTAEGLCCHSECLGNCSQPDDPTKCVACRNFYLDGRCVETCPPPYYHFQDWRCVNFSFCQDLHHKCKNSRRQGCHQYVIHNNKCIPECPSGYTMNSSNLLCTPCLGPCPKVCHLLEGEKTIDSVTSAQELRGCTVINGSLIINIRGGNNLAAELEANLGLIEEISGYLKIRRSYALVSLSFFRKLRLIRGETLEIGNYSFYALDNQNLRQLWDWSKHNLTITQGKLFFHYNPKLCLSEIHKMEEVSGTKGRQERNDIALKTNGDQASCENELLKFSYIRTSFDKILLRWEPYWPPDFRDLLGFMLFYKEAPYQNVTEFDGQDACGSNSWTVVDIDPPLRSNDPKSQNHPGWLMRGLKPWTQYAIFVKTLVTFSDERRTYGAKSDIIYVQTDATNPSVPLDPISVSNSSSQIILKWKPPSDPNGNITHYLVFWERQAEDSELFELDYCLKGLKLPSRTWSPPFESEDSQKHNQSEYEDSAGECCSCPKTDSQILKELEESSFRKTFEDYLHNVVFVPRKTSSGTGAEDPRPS
Chain of Insulin receptor (Homo sapiens) (P06213 763-1382 limits assumed): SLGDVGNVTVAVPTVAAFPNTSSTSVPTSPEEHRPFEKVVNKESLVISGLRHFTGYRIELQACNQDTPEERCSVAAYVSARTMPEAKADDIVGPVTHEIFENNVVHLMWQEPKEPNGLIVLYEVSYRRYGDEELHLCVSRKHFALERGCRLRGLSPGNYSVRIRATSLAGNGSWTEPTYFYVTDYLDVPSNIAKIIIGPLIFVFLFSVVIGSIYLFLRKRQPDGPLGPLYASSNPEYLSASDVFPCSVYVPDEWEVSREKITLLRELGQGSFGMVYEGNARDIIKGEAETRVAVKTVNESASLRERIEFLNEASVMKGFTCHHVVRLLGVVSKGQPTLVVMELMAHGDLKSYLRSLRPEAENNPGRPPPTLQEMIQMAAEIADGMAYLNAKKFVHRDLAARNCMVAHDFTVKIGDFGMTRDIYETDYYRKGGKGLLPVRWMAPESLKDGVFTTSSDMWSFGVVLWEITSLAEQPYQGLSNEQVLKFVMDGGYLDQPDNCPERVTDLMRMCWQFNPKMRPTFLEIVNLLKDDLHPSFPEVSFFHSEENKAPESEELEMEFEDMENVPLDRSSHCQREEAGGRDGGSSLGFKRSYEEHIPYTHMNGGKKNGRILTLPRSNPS
Chain of Insulin-like growth factor 1 receptor (Homo sapiens) (P08069 31-736 limits assumed): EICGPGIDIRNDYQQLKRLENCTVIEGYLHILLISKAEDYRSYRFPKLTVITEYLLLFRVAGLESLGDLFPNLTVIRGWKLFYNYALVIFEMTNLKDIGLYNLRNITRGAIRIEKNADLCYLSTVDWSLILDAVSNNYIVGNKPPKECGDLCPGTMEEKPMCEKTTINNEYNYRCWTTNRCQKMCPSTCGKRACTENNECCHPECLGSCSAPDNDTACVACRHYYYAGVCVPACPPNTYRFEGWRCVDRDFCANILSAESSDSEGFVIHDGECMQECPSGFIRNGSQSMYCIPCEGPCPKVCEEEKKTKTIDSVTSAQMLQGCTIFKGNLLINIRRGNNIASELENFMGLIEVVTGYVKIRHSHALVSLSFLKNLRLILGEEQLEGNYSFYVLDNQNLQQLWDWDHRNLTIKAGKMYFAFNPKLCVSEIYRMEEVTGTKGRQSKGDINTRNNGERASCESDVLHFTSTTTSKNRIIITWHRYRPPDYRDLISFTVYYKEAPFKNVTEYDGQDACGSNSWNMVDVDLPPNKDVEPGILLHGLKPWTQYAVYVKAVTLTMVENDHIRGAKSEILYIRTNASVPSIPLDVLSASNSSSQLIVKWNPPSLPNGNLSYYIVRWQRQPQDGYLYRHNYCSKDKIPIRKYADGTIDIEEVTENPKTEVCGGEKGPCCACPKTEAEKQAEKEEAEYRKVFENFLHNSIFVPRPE
Chain of Insulin-like growth factor 1 receptor (Homo sapiens) (P08069 741-1367 limits assumed): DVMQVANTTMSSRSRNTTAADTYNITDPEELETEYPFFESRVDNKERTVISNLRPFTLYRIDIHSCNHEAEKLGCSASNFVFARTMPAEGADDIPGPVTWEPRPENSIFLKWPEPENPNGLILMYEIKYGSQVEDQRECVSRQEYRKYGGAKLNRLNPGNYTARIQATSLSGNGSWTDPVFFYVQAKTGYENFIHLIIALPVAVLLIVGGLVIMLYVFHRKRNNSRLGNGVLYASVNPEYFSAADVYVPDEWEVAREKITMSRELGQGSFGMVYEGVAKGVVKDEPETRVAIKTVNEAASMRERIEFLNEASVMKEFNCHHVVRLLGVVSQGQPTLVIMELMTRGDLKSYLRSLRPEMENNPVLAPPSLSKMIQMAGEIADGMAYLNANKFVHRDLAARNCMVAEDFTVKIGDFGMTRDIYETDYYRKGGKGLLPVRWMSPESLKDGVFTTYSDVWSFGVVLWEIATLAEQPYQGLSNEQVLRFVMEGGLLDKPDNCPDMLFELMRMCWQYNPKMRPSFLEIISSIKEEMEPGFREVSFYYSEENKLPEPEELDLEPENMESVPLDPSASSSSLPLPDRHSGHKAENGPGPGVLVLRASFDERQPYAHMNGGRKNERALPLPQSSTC
Chain of Insulin receptor-related protein (Homo sapiens) (P14616 27-742 limits assumed): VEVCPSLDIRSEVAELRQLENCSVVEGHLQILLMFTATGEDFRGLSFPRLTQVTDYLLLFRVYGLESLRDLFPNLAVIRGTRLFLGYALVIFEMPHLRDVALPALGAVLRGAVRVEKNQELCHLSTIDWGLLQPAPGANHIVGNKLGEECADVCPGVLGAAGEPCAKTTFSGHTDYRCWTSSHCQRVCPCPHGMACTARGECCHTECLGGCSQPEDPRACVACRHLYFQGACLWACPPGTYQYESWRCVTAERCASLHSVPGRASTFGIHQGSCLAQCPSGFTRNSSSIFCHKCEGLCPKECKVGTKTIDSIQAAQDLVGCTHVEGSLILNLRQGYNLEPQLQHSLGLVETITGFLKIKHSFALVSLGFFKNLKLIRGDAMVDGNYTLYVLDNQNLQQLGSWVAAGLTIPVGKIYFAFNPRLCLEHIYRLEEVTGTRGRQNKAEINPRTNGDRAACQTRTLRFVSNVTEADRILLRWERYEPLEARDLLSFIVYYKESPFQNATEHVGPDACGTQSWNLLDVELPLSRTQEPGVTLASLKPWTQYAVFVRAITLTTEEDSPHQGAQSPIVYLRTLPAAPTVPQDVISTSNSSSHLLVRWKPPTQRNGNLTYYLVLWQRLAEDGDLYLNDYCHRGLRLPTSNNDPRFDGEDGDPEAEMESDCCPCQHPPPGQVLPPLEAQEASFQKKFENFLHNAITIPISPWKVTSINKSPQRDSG
Chain of Insulin receptor-related protein (Homo sapiens) (P14616 747-1297 limits assumed): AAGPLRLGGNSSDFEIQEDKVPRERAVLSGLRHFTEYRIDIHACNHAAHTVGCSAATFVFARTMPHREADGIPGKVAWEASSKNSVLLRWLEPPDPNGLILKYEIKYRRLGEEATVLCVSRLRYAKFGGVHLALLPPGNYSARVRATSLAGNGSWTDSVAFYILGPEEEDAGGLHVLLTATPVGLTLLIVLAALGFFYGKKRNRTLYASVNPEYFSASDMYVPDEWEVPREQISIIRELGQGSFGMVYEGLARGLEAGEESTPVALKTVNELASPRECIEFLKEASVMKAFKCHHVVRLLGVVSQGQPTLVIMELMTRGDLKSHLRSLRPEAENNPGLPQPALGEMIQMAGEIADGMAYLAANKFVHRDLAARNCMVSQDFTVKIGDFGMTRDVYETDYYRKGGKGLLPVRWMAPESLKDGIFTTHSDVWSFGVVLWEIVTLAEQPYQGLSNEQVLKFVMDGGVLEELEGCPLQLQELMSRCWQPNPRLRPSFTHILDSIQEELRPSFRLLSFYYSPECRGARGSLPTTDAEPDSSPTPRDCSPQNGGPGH

| SMILES | inhibition [1] [%] | inhibition [2] [%] | inhibition [3] [%] | inhibition [4] [%] | inhibition [5] [%] | inhibition [6] [%] | inhibition [7] [%] | inhibition [8] [%] | inhibition [9] [%] | inhibition [10] [%] |
| --- | --- | --- | --- | --- | --- | --- | --- | --- | --- | --- |
| Cc1cccc(Nc2ncc(-c3ccccc3)o2)c1 | 8.62 | 4.6 | 10.2 | 4.44 | 1.6 | 3.27 | 2.89 | 2.57 | 1.2 | 2.38 |
| Nc1nc(-c2ccc(F)cc2)c(-c2ccc3ncccc3n2)s1 | 12.4 | 5.89 | 17.5 | 4.9 | 24.4 | 6.61 | 43.3 | 2.47 | 1.87 | 2.58 |
| CCCN(CCS(C)(=O)=O)Cc1ccc(-c2ccc3ncnc(Nc4ccc(OCc5cccc(F)c5)c(Cl)c4)c3c2)o1 | 2.14 | 4.4 | 8.65 | 0.58 | 1.93 | 5.38 | 5.24 | 0.9 | 1.54 | 0.49 |
| CCn1c(-c2nonc2N)nc2c(C#CC(C)(C)O)ncc(OC3CCNCC3)c21 | 5.91 | 3.4 | 7.03 | 1.97 | 2.36 | 1.46 | 3.32 | 1.16 | 2.07 | 1.99 |
| COc1ccc(-c2cc(-c3c[nH]nc3-c3ccccn3)ccn2)cc1 | 3.5 | 4.81 | 10.3 | 3.75 | 3.01 | 4.5 | 3.43 | 3.63 | 3.15 | 1.28 |
| COC(=O)Nc1nc2ccc(S(=O)(=O)c3ccc(NC(=O)Nc4cc(C(F)(F)F)ccc4F)cc3)cc2[nH]1 | 1.28 | 3.3 | 7.43 | 1.19 | 1.62 | 0.84 | 1.88 | 0.18 | 1.09 | 1.08 |
| CCc1nn2ncccc2c1-c1ccnc(NC2CC2)n1 | 5.07 | 5.27 | 5.74 | 1.94 | 2 | 2.33 | 4.74 | 2.32 | 1.77 | 1.28 |
| CNC(=O)c1cccc(C#Cc2cncnc2Nc2ccc(OCc3cccc(F)c3)c(Cl)c2)c1 | 5.06 | 2.16 | 2.54 | -0.34 | -0.55 | -2.02 | -0.61 | 0.75 | 0.96 | -0.18 |
| COc1ccc2[nH]c3c4[nH]c5ccc(OC)cc5c4c4c(c3c2c1)C(=O)NC4=O | 19 | 20.1 | 75.6 | 5.28 | 4.22 | 6.91 | 10.3 | 3.27 | 6.93 | 1.85 |
| COc1cc(N2CCN(C(C)C)CC2)ccc1Nc1nc(Nc2ccc(F)cc2C(N)=O)c2cc[nH]c2n1 | 9.69 | 3.05 | 7.94 | 101 | 101 | 103 | 102 | 76.1 | 96.7 | 2.65 |
| N#Cc1c(NC(=O)CN2CCOCC2)sc2c1CCCC2 | 8.48 | 2.96 | 8.43 | 4.81 | 5.33 | 13.2 | 8.64 | 3.54 | 3.5 | 1.1 |
| CCn1c(-c2nonc2N)nc2ccccc21 | 0.78 | 5.97 | 8.93 | 4.98 | 6.36 | 2.87 | 1.78 | 3.31 | 2.08 | 1.11 |
| CCOc1ccc2c(-c3ccnc(Nc4cccc(C(F)(F)F)c4)n3)cnn2n1 | 4.94 | 4.28 | 6.8 | -0.5 | 1.57 | 0.36 | 1.46 | 0.63 | 1 | 0.45 |
| c1ccc(-c2nc3n(c2-c2ccc4c(c2)OCO4)CCC3)nc1 | 2.79 | 2.86 | 0.81 | 9.41 | 8.89 | 4.57 | 3.26 | 0.08 | 1.11 | 0.42 |
| NS(=O)(=O)c1ccc(N/N=C2\C(=O)Nc3ccc4ncccc4c32)cc1 | 30.1 | 13.6 | 73.5 | 1.63 | 13.7 | 5.75 | 27.8 | -0.5 | 1.85 | 2.75 |
| COc1ccc(-c2nn3ncccc3c2-c2ccnc(Nc3ccc4c(c3)OCCO4)n2)cc1 | 36.6 | 13.4 | 46 | -3.1 | 7.28 | 1.21 | 24.1 | 0.02 | 3.24 | -1.45 |
| CCNC(=O)O[C@H]1CN[C@H](C#Cc2cc3ncnc(Nc4ccc(OCc5cccc(F)c5)c(Cl)c4)c3s2)C1 | 1.8 | 5.66 | 5.6 | 3.27 | 2.91 | 0.78 | 6.61 | 0.8 | 1.47 | 1.32 |

| SMILES | inhibition [1] [%] | inhibition [2] [%] | inhibition [3] [%] | inhibition [4] [%] | inhibition [5] [%] | inhibition [6] [%] | inhibition [7] [%] | inhibition [8] [%] | inhibition [9] [%] | inhibition [10] [%] |
| --- | --- | --- | --- | --- | --- | --- | --- | --- | --- | --- |
| Fc1ccc(-c2nn3ccccc3c2-c2ccncc2)cc1 | 1.04 | 1.96 | 5.95 | 0.6 | 0.31 | 1.92 | 4.03 | -0.72 | 0.71 | 1.1 |
| COc1ccc(CNC(=O)c2ccc(-c3cc(-c4nnc(C)o4)ccc3C)cc2)cc1 | 2.79 | 5.56 | 4.62 | -2.65 | 0.47 | 0.9 | 0.55 | 0.27 | 0.52 | 2.25 |
| c1cc(-c2cnn3nc(N4CCOCC4)ccc23)nc(NC2CC2)n1 | 4.87 | 7.14 | 11.7 | 4.81 | 5 | 4.73 | 8.56 | 2.65 | 1.15 | 1.06 |
| COC(=O)c1sc(-n2cnc3cc(OC)c(OC)cc32)cc1OCc1ccccc1C(F)(F)F | 56.3 | 9.79 | 28.1 | 0.42 | 0.25 | 5.09 | 5.96 | 1.78 | -0.14 | 1.1 |
| CS(=O)(=O)CCNCc1ccc(-c2ccc3ncnc(Nc4ccc(OCc5ccccc5)c(C(F)(F)F)c4)c3c2)o1 | 4.69 | 4.59 | 5.75 | -0.48 | -0.18 | 0.37 | 2.62 | 2.84 | 2.56 | 0.4 |
| Fc1ccc(-c2nn3ncccc3c2-c2ccnc(Nc3ccc4c(c3)OCCO4)n2)cc1 | 88 | 26.3 | 71.5 | 8.14 | 3.49 | 7.04 | 18.3 | 2.61 | 1.61 | 1.51 |
| CS(=O)(=O)CCNCc1coc(-c2ccc3ncnc(Nc4ccc(OCc5ccccc5)cc4)c3c2)c1 | 12.2 | 4.78 | 9.64 | 0.62 | 2.16 | 3.09 | 2.56 | -0.04 | 3.03 | 0.65 |
| NC(=O)c1sc(-n2cnc3ccc(C(F)(F)F)cc32)cc1OCc1ccccc1Br | 4.41 | 5.59 | 5.95 | 3.3 | 1.19 | 4.46 | 5.5 | 1.61 | 0.64 | 1.03 |
| FC(F)(F)c1cccc(-c2nn3ncccc3c2-c2ccnc(Nc3ccc4c(c3)OCCO4)n2)c1 | 48.1 | 5.43 | 31.2 | -0.53 | 1.37 | -1.37 | 3.05 | 0.31 | 1.27 | 0.97 |
| CCn1c(-c2nonc2N)nc2cnc(Oc3cccc(NC(=O)c4ccc(N(C)C)cc4)c3)cc21 | 1.97 | 4.12 | 4.03 | -0.26 | 0.33 | 2.97 | 3.14 | -0.46 | 0.53 | 0.98 |
| COc1cc(/C=N/Nc2ncnc3[nH]ncc23)ccc1O | 41.2 | 11.1 | 54.2 | 3.46 | 12.5 | 5.52 | 15.3 | 3.28 | 3.65 | 1.29 |
| Nc1ncc(-c2cccc(S(N)(=O)=O)c2)c2scc(-c3ccc(F)c(Cl)c3)c12 | 32.6 | 28.2 | 76.1 | 0.87 | 1.23 | -0.93 | 1.76 | 2.94 | 4.45 | 0.53 |
| Cc1cccc2c1NC(=O)/C2=N\Nc1ccc(S(N)(=O)=O)cc1 | 1.92 | 4.11 | 6.57 | 1.39 | 2.37 | 2.44 | 2.27 | 6.42 | 0.05 | 1.75 |
| CNC(=O)c1cc(-c2ccc(F)cc2)cc(-c2ccc(S(=O)(=O)N3CCCC3)cc2)c1N | 5.48 | 2.71 | 3.16 | 0.57 | 1.32 | 4.78 | 5.39 | -0.17 | 1.33 | 1.41 |
| CC(=O)NCc1cccc(C#Cc2cncnc2Nc2ccc(OCc3cccc(F)c3)c(Cl)c2)c1 | 3.27 | 2.8 | 2.97 | 0.82 | 1.07 | 2.9 | 0.68 | -0.93 | -0.28 | 0.36 |
| COc1cccc(-c2c[nH]c3c(N/N=C/c4ccncc4)ncnc23)c1 | 58.7 | 12.8 | 51.8 | 0.05 | 2.22 | 1.17 | 3.79 | 3.25 | 2.79 | 1.15 |
